# Compounds with a hit are over-represented: about 10% of the library has one in this group of screens.
# Gal4-VP16 FLuc: VP16 counterscreen qHTS for inhibitors of ROR gamma transcriptional activity; Drosophila S2 Gal4-VP16 UAS-luciferase, luminescence, 20 h; Potency, µM (doses to about 53.6 µM), inactives show top-dose activity, negative = inhibition, actives largely listed as inhibitors; 3.5% of 310,000 active;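 further: Gal4-VP16 expression switched on by copper sulfate through the metallothionein promoter; on the % scale 0 is the no-effect control and ±100 the full control effect; nearly all actives have a fitted effect of over 50% in size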
# KB-3-1 cytotox: qHTS assay for MDR1-selective chemotherapeutics: Primary screen using the parental adenocarcinoma cell KB-3-1; Potency, µM (doses to about 46.1 µM), most hits filed as cytotoxic; 1.4% of 400,000 active; AID 1347075, 2019; KB-3-1 viability, CellTiter-Glo ATP luminescence, 72 h; further: on the % scale 0 is the no-effect control and ±100 the full control effect; nearly all actives have a fitted effect of over 60% in size
#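 KB-3-1 cells, DMEM (no phenol red) + 10% FBS; compound by pin transfer, 72 h, 37 °C. Readout: CellTiter-Glo luminescence after 10 min. Data normalized, curve-fitted.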
# SW480 rerep: A quantitative high throughput screen for small molecules that induce DNA re-replication in SW480 colon adenocarcinoma cells; Potency, µM (series often up to 46.1 µM), without a hit: at the highest dose re-replication activation, most hits filed as activators; AID 624297, 2012; 1.8% of 340,000 active; SW480 DNA re-replication, Hoechst DNA content imaging, 48 h; further: % of control where 0% means no effect; nearly all actives have a fitted effect of over 55% in size
#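 250 cells/well; 23 nL cpd via pin tool; 48 hr, 37 C, 5% CO2; Hoechst 40 min; imager read of total nuclear intensity, ex 405/em 500-530 nm.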
# MCF10A rereplic: A quantitative high throughput screen for small molecules that induce DNA re-replication in MCF 10a normal breast cells; MCF 10A DNA re-replication, Hoechst nuclear intensity, 48 h; Potency, µM (titrated, usually from 46.1 µM), for the others: at the top dose activity, positive = re-replication, usual class: activators; 2.9% of 350,000 active; AID 624296, 2012; further: % of control where 0% means no effect; nearly all actives have a fitted effect of over 50% in size
# RORgamma inh: qHTS for inhibitors of ROR gamma transcriptional activity; Drosophila S2 Gal4-RORgamma UAS-luciferase reporter, 20 h; Potency, µM (top dose mostly 53.6 µM), for inactives: top-dose activity change, negative = inhibition, most hits filed as inhibitors; 5.4% of 310,000 active; AID 2551, 2010; further: on the % scale 0 is the no-effect control and ±100 the full control effect; nearly all actives have a fitted effect of over 60% in size
# Target sequence (P51450 whole entry, looked up, the tested form may be a part): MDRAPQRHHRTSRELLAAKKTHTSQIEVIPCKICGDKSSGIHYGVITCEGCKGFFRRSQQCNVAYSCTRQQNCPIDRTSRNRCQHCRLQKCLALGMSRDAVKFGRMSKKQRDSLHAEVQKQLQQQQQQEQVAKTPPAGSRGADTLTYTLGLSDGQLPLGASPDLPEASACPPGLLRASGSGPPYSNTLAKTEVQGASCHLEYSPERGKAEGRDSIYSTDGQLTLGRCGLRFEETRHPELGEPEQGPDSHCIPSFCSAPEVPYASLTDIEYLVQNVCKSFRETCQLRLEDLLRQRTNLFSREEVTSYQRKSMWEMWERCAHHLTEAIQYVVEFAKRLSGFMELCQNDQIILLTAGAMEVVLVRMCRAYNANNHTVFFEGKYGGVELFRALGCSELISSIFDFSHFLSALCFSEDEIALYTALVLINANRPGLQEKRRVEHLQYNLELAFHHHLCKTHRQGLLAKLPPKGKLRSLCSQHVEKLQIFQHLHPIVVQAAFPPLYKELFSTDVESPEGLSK
#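 A Gal4/UAS one-hybrid system in insect cells: metallothionein-promoter Gal4–ROR gamma fusion plus Photinus luciferase reporter. Copper sulfate 700 uM final, 20 hr ambient incubation, luminescent detection after 10 min with reagent.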
# KB-V1 cytotox: qHTS assay for MDR1-selective chemotherapeutics: Primary screen using the drug-selected MDR subline cells KB-V1; KB-V1 MDR cells viability, CellTiter-Glo, 72 h; Potency, µM (top dose mostly 46.1 µM), actives largely listed as cytotoxic; 3.4% of 400,000 active; AID 1347076, 2019; further: on the % scale 0 is the no-effect control and ±100 the full control effect; nearly all actives have a fitted effect of over 60% in size
#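 In this primary screen, KB-V1 cells overexpressing P-gp are incubated with library compounds (lowest to highest concentration) for 72 h at 37 degrees C before a luminescent ATP viability read.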
# * marks the source's active call; other numbers are inactive results; i = inactive; ? = inconclusive; . = no result given; ! = a repeat was not active; [ ] = another dose, or the depositor's remark. The call rests on the fitted dose curve; in most records, active means well fitted curve in the direction sought with a large enough effect; inconclusive means small, poorly fitted or top-dose-only effect, or another doubt; inactive means no such curve, though single readings can be large; an effect the other way counts as inactive or inconclusive. Potency means the concentration at half of the fitted maximal effect.
SMILES,Gal4-VP16 FLuc,KB-3-1 cytotox,SW480 rerep,MCF10A rereplic,RORgamma inh,KB-V1 cytotox
Cc1ccc(Sc2cncc3sc(C(N)=O)cc23)cc1,-24.2%,.,.,.,?,.
O=C(OCC(=O)N1CCN(C(=O)c2ccco2)CC1)c1cc(-c2ccco2)nc2ccccc12,4.7%,i,-5.5%,5.2%,-2.7%,?
CSc1ccc(-c2nc3cc(C)ccn3c2Nc2ccc(C)cc2)cc1,.,i,.,.,.,i
COc1cc(/C(O)=C(\C#N)c2nc3ccccc3[nH]2)cc(OC)c1OC,?,i,?,14.6µM*,11.2µM*,i
O=C(NC1CCCCC1)c1nc(-c2c(F)cccc2F)oc1-c1ccccc1,.,i,.,.,.,?
CCN(CC)C(=O)C1=C(C)N(Cc2ccccc2)C(=O)C(CC(=O)NCc2ccco2)C1 (configuration not stated),.,i,.,.,.,i
Cc1cc(C)nc(NC(=O)c2c(F)c(F)c(F)c(C(=O)Nc3cc(C)cc(C)n3)c2F)c1,.,?,?,8.2µM*,.,i
Cc1c(F)c(N2CCNC(C)C2)cc2c1c(=O)c(C(=O)O)cn2C1CC1 (configuration not stated),1.3%,.,4.9%,10.7%,8.1%,.
COc1cc(/C=N/Nc2nc3ccccc3s2)ccc1OC(=O)c1ccccc1F,?,?,?,20.6µM*,?,?
O=[N+]([O-])c1ccc(Sc2nccn2Cc2ccccc2)c([N+](=O)[O-])c1,?,i,?,20.6µM*,?,?
CSc1nc2ccc3nc(NC(=O)c4cccs4)sc3c2s1,-4.0%,i,12.2%,6.0%,6.31µM*,?
COc1ccc(C(OCCN2CCC[C@H](C(=O)O)C2)(c2ccc(OC)cc2)c2ccc(OC)cc2)cc1,-9.9%,.,.,.,26.1%,.
C#CCOCCOCCOCCNc1nc(N2CCN(C(=O)CCCCCCCCCCNC(=O)[C@H](CCCCN)n3cc(CCO)nn3)CC2)nc(N2CCN(C(=O)CCCCCCCCCCNC(=O)[C@H](CCCN=C(N)N)n3cc(C[C@@H](C)CC)nn3)CC2)n1,.,?,-7.4%,24.6%,.,i
COc1cc(OC)c(C2=NOC(C(=O)NCc3cccnc3)C2)cc1Cl (configuration not stated),-8.6%,?,?,20.1%,-12.0%[1.91 µM],i
O=C(Nc1nc2ccc(F)cc2s1)c1cccc(S(=O)(=O)N2CCc3ccccc32)c1,-29.3%,?,-34.0%,-31.6%,?,2.91µM*
Cc1ccc2nc(/C(C#N)=C/c3cccc(Br)c3)[nH]c2c1,.,i,.,.,.,?
CCC(C)(C)n1nnnc1C(c1cc2cccc(C)c2[nH]c1=O)N1CCCC1 (configuration not stated),?,?,14.5%,19.1%,-34.5%,?
CCOc1cc(NC(=S)Nc2ccccc2OC)c(OCC)cc1NC(=O)c1ccccc1C,2.24µM*,i,3.7%,12.8%,1.78µM*,i
Cc1cccc(OCC(=O)O/N=C(\N)c2ccccn2)c1,4.5%,i,-13.9%,21.9%,26.4%,i
O=C(c1ccncc1)N1CCC[C@@]2(CCN(Cc3cc(C(F)(F)F)cc(C(F)(F)F)c3)C2)C1,-2.7%,.,.,.,20.1%,.
CCc1[nH]nc2c1C(c1ccc(Br)s1)C(C#N)=C(N)O2 (configuration not stated),?,?,?,?,11.2µM*,i
CCOC(=O)c1sc2nc(CC(=O)OC)nc(NCc3ccc(Cl)cc3)c2c1C,-7.8%,i,1.3%,-2.9%,23.3%,?
O=C(NC1CCCCC1)N1CCNCC1,12.0%,i,-3.8%,?,7.94µM*,i
Cc1ccc(/C=C(\NC(=O)c2ccccc2)C(=O)OCc2ccccc2)cc1,6.9%,i,2.7%,3.2%,-7.3%[10 µM],16.4µM*
COc1cc(C(=O)OCC(=O)N2CCOCC2)c([N+](=O)[O-])cc1OC,4.0%,i,-1.0%,-2.8%,-10.5%,i
SMILES,Gal4-VP16 FLuc,KB-3-1 cytotox,SW480 rerep,MCF10A rereplic,RORgamma inh,KB-V1 cytotox
CC(=O)Nc1ccc(-c2ccnc3c2CC(C(=O)Nc2cccnc2)O3)cc1 (configuration not stated),.,?,.,.,.,i
O=C(CSc1nc2ccccc2c(=O)[nH]1)c1ccc(O)c(O)c1,-7.3%,?,1.9%,22.0%,-29.7%,18.4µM*
Cc1cccc(C(=O)N/N=C/c2ccc[nH]2)c1,12.6µM*,i,-1.3%,0.1%,7.94µM*,i
Cc1ccc(C)c(S(=O)(=O)N2CCN(C(=O)c3sccc3C)CC2)c1,.,i,-2.4%,4.7%,.,9.2µM*
O=C(c1ccco1)N1CCC2(CC1)CCN(C(c1ccccc1)c1ccccc1)CC2,-6.9%,.,.,.,24.1%,.
Cc1cc(=O)oc2cc(OCC(=O)N/N=C/c3ccccc3O)ccc12,-18.7%,?,2.1%,-13.7%,2.24µM*,i
Cn1c(C(=O)OC(C(=O)NCC2CCCO2)c2cccnc2)cc2sccc21 (configuration not stated),-2.0%,i,1.3µM*,?,10.6%,i
NS(=O)(=O)c1ccc(CCNC(=O)C2CCN(S(=O)(=O)c3cnc[nH]3)CC2)cc1,-3.8%,i,?,20.6µM*,-16.4%,i
CCOC(=O)c1ccc(NC(=S)NN2CCOCC2)cc1,?,i,-0.8%,23.1µM*,?,i
CC1CCN(C(=O)CSc2nc3ccccc3nc2Cc2ccccc2)CC1,.,i,.,.,.,i
CCCCOc1ccc(/C=C/C2=CC(C)(C)NC(=S)N2)cc1OCC,1.78µM*,i,45.7%,?,0.794µM*,i
Oc1ccc(Br)cc1/C=N/NC(=S)NCCc1ccccc1,15.8µM*,?,?,?,15.8µM*,i
Cc1ccc([C@@H]2C[C@H]3[C@@H](CN2S(=O)(=O)c2ccc(Cl)cc2)C(=O)C[C@@H](c2ccc(C)cc2)N3S(=O)(=O)c2ccc(Cl)cc2)cc1,.,i,.,.,.,i
CCCCN(C(=O)NC(=O)Nc1nc2ccc(OC)cc2s1)S(C)(=O)=O,-81.2%,?,?,-8.3%,-21.9%,9.2µM*
CCSc1nc2ccccc2n1C(=O)/C=C\c1ccc(OC)c(OC)c1,10µM*,?,8.2µM*,4.11µM*,10µM*,?
Cc1ccc(-n2ncc(C(=O)N3CCN(Cc4ccccc4)CC3)c2C2CCN(C(=O)OC(C)(C)C)CC2)c(C)c1,.,i,.,.,.,?
O=c1c2[nH]c3ccccc3c2ncn1C1CCCCC1,-8.5%,i,4.7%,8.7%,43.9%,i
CCNC(=O)c1c(NC(=O)c2nc(SC)ncc2Cl)sc2c1CCCC2,.,?,.,.,.,i
Cc1cc2cc(CCNS(=O)(=O)c3ccc(Br)cc3)c(=O)[nH]c2cc1C,.,i,.,.,.,i
Cc1cc(Nc2cccc(Br)c2)n2c(nc3ccccc32)c1C#N,.,8.2µM*,.,.,.,?
COc1ccc(C(=O)CSc2nnc3ccc(-c4ccccn4)nn23)cc1,-13.9%[10 µM],i,9.9%,?,2.9%,i
Cc1ccc(N=Nc2ccc(O)c3ncccc23)cc1,.,?,1.16µM*,?,0.0562µM*,i
Oc1ccc(Nc2nc(-c3ccccc3F)nc3ccccc23)cc1,0.7%,i,-11.1%,-5.5%,-3.7%,i
